Compounds without any hit were thinned out: in the full panel of roughly 83,000, 20% have a hit.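 Percent growth is the endpoint: 0 to 100 indicates growth inhibition (40 means 60% inhibition), 0 means no net growth, and negative values indicate cell death.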 The source made the active and inactive calls. Rule for the calls: active = growth percent below 10; inactive = the rest.
The compounds below were run on HL-60(TB) leukemia (assay: NCI-60 one-dose screen, 48 h (100 = growth as untreated, 0 = no growth, -100 = all killed)). Conditions: 10 µM unless noted.

Question: For `C[C@@H]1C[C@H]2C(=O)O[C@@H](C)[C@H](NC(=O)[C@H](Cc3cc(F)cc(F)c3)NC(=O)Nc3ccc(C4CC4)cc3F)C(=O)N3CCC[C@H]3C(=O)N3CCCC[C@H]3C(=O)N[C@@H](C)C(=O)N2C1`, which growth is on record?
Answer: Its growth is 20.9% (inactive).

Question: For `C=C(Cl)COC(=O)C(C)(C)O`, which growth is on record?
Answer: Its growth is 103% (inactive).

Question: Which growth does the source give for `Cc1ccc(/C=C(\C#N)c2cc3ccccc3n2C)cc1` here?
Answer: The growth was 4.45% (active).

Question: `Nc1nc2c(c(=O)[nH]1)C(c1ccc3c(c1)OCO3)C=C(C(=O)O)N2` (stereo not drawn) was tested. Which growth did it give?
Answer: Its growth is 111% (inactive).

Question: `O=C(CCCCCCCCC(=O)N/N=C\c1cc(Cl)ccc1O)N/N=C\c1cc(Cl)ccc1O` was tested. Which growth did it give?
Answer: Its growth is 9.81% (active).

Question: How did the growth turn out when `CCCCCCCCNc1ncnc2c1ncn2Cc1nnc2c3ccccc3c(Cl)nn12` was run?
Answer: Its growth is 29.2% (inactive).

Question: With `c1ccc(-c2cc3n4c(-c5ccccc5)nn(-c5ccccc5)c4cnc-3n2)cc1` as the compound, how does the growth read?
Answer: The growth was 120% (inactive).

Question: Which growth does the source give for `COc1ccc(/C=C2\Oc3cc(OCCN4CCCC4)ccc3C2=O)c(OC)c1` here?
Answer: The growth was 75.6% (inactive).

Question: Which growth does the source give for `CN(C)c1ccc(-c2ccc(-c3ccc(C(=N)N)cc3)s2)cc1` here?
Answer: Its growth is 14.4% (inactive).

Question: With `CC1=NC(c2ccc(Cl)cc2)C2=C(N1)/C(=C/c1ccc(Cl)cc1)CCC2` (stereo not drawn) as the compound, how does the growth read?
Answer: The growth was 85.8% (inactive).

Question: For `CC(=O)CC/C=C(\C)[C@H](O)[C@H](C)C(=O)O[C@H]1C[C@H](C)C=C2C=C[C@@]3(C)O[C@@H](O)CC(=O)[C@]3(C)[C@H]21`, which growth is on record?
Answer: The growth was -21.3% (active).

Question: `COc1ccc2c(c1)c(-c1nc(-c3c[nH]c4ncccc34)cs1)cn2CCCN1CCOCC1` was tested. Which growth did it give?
Answer: Its growth is 17.4% (inactive).

Question: `COc1cc(NC(=O)CSc2nc3ccc(C)cc3c(=O)n2-c2ccccc2)cc(OC)c1OC` was tested. Which growth did it give?
Answer: Its growth is 89.1% (inactive).

Question: `Cc1nn(-c2ccc([N+](=O)[O-])cc2)c2ncnc(N/N=C/c3ccccc3O)c12` was tested. Which growth did it give?
Answer: Its growth is -0.479% (active).

Question: How did the growth turn out when `COc1cc(Cl)c(C)cc1NC(=O)c1cc2ccccc2cc1O` was run?
Answer: Its growth is 9.27% (active).

Question: Which growth does the source give for `[N-]=[N+]=NCc1cccc(/C(O)=C/C(=O)C(=O)O)c1` here?
Answer: Its growth is 17.3% (inactive).

Question: For `N#Cc1c(N)n2c(nc1=Nc1ccc([N+](=O)[O-])cc1)sc1cc(Cl)ccc12`, which growth is on record?
Answer: The growth was 117% (inactive).

Question: `O=C(Nc1cc(Cl)cc(Cl)c1)Oc1c(Cl)c(Cl)c(Cl)c(Cl)c1Cl` was tested. Which growth did it give?
Answer: The growth was 60.9% (inactive).

Question: How did the growth turn out when `CCCn1cnc2c(c1=N)C(c1ccc(F)cc1)c1sc3c(F)cccc3c1O2` (stereo not drawn) was run?
Answer: Its growth is 3.36% (active).

Question: Which growth does the source give for `CCCCCCCC/C=C\CCCCCCCC(=O)Oc1cccc2cccnc12` here?
Answer: The growth was 83.9% (inactive).

Question: `c1ccc(-c2n(Cc3ccc4ccccc4c3)cc[n+]2Cc2ccc3ccccc3c2)cc1` was tested. Which growth did it give?
Answer: The growth was -47.6% (active).

Question: `NC(=O)C1CCCN(Cc2c[nH]c3ccccc23)C1` (stereo not drawn) was tested. Which growth did it give?
Answer: The growth was 102% (inactive).

Question: `COc1ccc(/C=C(\C#N)n2nnc3c(F)cccc32)cc1` was tested. Which growth did it give?
Answer: The growth was -5.39% (active).

Reference: PubChem BioAssay (NCI)
